According to ChEMBL document CHEMBL3988442, “University of Dundee, Small-Polar-MMV Screening Library” (2021):
In all, about 48,000 compounds went through this assay and about 13,000 (27%) showed an effect of 50% or more. The list shows a part of the results.

System: Wolbachia pipientis
Assay: Anti-Wolbachia Cell-Based Screen
Format: functional
Set-up: scale not given: in the data most compounds retested in dose-response had high values
Settings: 5 µM

| Structure (SMILES) | Percent Effect [%] |
| --- | --- |
| CN(Cc1ccsc1)C(=O)c1ccc(S(=O)(=O)NC(C)(C)C)cc1 | 98.59 |
| Cc1noc(C)c1CN1C[C@@H](C(=O)O)[C@H](c2ccccn2)C1 | -12.63 |
| CNS(=O)(=O)c1ccc(CNC(=O)NCC2CCCO2)cc1 (stereo not drawn) | -4.659 |
| COc1ccccc1-c1cc(C(=O)N(C)C)nc2c1cnn2C | 124.6 |
| Cc1[nH]c(=O)c(C#N)cc1C(=O)N1C[C@@H](CN2CCCC2)C[C@H](CO)C1 | 10.61 |
| CCNC(=O)NC1CCC(Oc2ccccc2C#N)CC1 (stereo not drawn) | 4.038 |
| Cc1ccc(CN[C@@H]2CO[C@H](CNS(=O)(=O)c3ccccc3)[C@H]2O)cc1 | -4.281 |
| COCCN(CCOC)S(=O)(=O)N(C)Cc1ccncc1 | 7.861 |
| Cc1nnc2n1CCN(Cc1csc(CC(=O)N(C)C)n1)C2 | -5.269 |
| COC(=O)c1cc(CN2CCN(c3ncccc3C)CC2)ccc1O | 0.3059 |
| CCc1cnc(CNc2ccc(C(=O)N3CCCC(C)C3)cc2C)o1 (stereo not drawn) | 0.007999 |
| O=C(CCc1ccccc1)N1CCn2cc(CN3CCCC3)nc2C1 | 5.739 |
| CN(C)C(=O)[C@H]1C[C@@H]2CCN(Cc3ccoc3)C[C@@H]2O1.O=C(O)C(F)(F)F | 113.2 |
| COCCN(C)CC(=O)N1C[C@@H](NC(C)=O)[C@H](c2ccc(OC)cc2)C1 | 3.177 |
| O=C(O)c1ccccc1CN1CCCC(Cc2ccn[nH]2)C1 (stereo not drawn) | 106.4 |
| CC(=O)Nc1ccsc1C(=O)Nc1cnc2n1CCCC2 | 1.629 |
| Cc1nn(C)c(N(C)C)c1CNCc1cnn(Cc2ccccc2)c1 | 0.347 |
| CCc1c(C(=O)N2CCN(C)[C@@H]3CS(=O)(=O)C[C@@H]32)[nH]c2ccccc12 | -4.01 |
| CC(C)Cc1cc(CC2(NCc3ccco3)COC2)no1 | -14.13 |
| O=C(c1cccn1-c1ccc2c(c1)OCCO2)N1CCCC1 | 97.35 |
| Cc1cc(CN2CC[C@@H]3[C@@H](CCC(=O)N3CCc3c[nH]cn3)C2)oc1C | -14.05 |

| Structure (SMILES) | Percent Effect [%] |
| --- | --- |
| CN(C)CCCNC(=O)c1cc(Cl)ccc1Cl | 87.97 |
| Cc1ccc(S(=O)(=O)NCc2cccc(C(=O)N3CCCC3)c2)cc1F | 110.6 |
| Cc1nc(C)c(C(=O)NCCNC(=O)Cc2ccccc2)s1 | 4.586 |
| CCN1CC(COc2ccc(OC)cc2)Oc2ccncc2S1(=O)=O (stereo not drawn) | 109.7 |
| O=C(NCC(F)F)N1CCC(n2ccc(C(F)(F)F)n2)CC1 | 4.357 |
| CN(CC(=O)N(C)C(c1cccnc1)c1ccc(F)c(F)c1)C1CC1 (stereo not drawn) | 12 |
| CC1CCCN(Cc2csc(-c3ncccn3)n2)CC1 (stereo not drawn) | 3.521 |
| CC1(C)CC1C(=O)NS(=O)(=O)Cc1cc(-c2ccccc2)no1 (stereo not drawn) | -6.027 |
| CNc1cc(C(=O)NCCC2=CSC3=NCCCN23)ccn1 | 99.62 |
| O=C(NCC1CC1)c1cnc(-c2ccccc2)nc1 | -4.836 |
| CCCS(=O)(=O)N1CCC2(CCCN(c3ncc(F)cn3)C2)C1 (stereo not drawn) | 14.12 |
| Cc1ccc2cccc(S(=O)(=O)N(C)C3CCCN(C)C3)c2n1 (stereo not drawn) | 110 |
| Fc1ccc(OCCCN2CC(n3cccn3)C2)cc1 | 3.105 |
| Cc1ccc(N2CCC3(CC2)CC(OCC(C)C)C3)nn1.O=C(O)C(F)(F)F | -76.25 |
| Cc1nn(C)c(N(C)C)c1CNC1CCc2c(F)cccc21.Cl (stereo not drawn) | -3.746 |
| CC(C)n1ccnc1C1CCCN(c2cc(C(=O)NC3CC3)ccn2)C1 (stereo not drawn) | 11.95 |
| Cc1noc2nc(C3CC3)c(Cl)c(C(=O)O)c12 | 111.5 |
| Cc1cc(C)n(-c2ccc(C(=O)NCc3cncn3CC(C)C)cc2)n1 | -4.296 |
| COCCN1CCc2ncnc(NC(C)C)c2CC1.O=C(O)C(F)(F)F | 87.2 |
| CC(=O)N1CCCC2(CCN(C(=O)c3nccnc3N)CC2)C1 | -5.274 |
| CC(C)(C)OC(=O)N1CCC(C(=O)NCCNc2ncccn2)CC1 | 98.46 |

| Structure (SMILES) | Percent Effect [%] |
| --- | --- |
| Cc1cnn(C2CN(Cc3noc(-c4ccccc4)n3)C2)c1 | 6.311 |
| Cc1cc(CNc2ccc(C(=O)N3CCCC(C)C3)cc2C)no1 (stereo not drawn) | 0.152 |
| O=C(CCNS(=O)(=O)c1ccc2c(c1)CCCC2)NCc1ccoc1 | 1.514 |
| CS(=O)(=O)N1CCC(C(=O)NC(Cc2ccsc2)c2nccs2)CC1 (stereo not drawn) | -7.112 |
| O=C(NCc1nc2cc(F)ccc2[nH]1)c1ccc[nH]1 | 85.11 |
| CCC1CN(c2nnc(C)c(C)c2C#N)CCO1 (stereo not drawn) | -3.23 |
| COC(=O)c1ccc(Cn2cccc(C(F)(F)F)c2=O)s1 | -1.829 |
| COc1ccc2c(=O)n(CC3CCCCN3C)ccc2c1OC (stereo not drawn) | -25.61 |
| O=C(C[C@H]1[C@H]2CN(C(=O)c3cccnc3)C[C@@H]12)Nc1cccnc1 | -0.113 |
| COc1cccc([C@@H]2CN(C3CCCC3)C[C@H]2C(=O)O)c1 | -6.459 |
| O=C(O)C(c1ccc2c(c1)OCCO2)N1CCCCCC1 (stereo not drawn) | -0.2284 |
| COc1cccc2c1OCC(C(=O)NCCc1nnc(N)s1)C2 (stereo not drawn) | 12.39 |
| CC(C)CNC(=O)[C@H]1CCS(=O)(=O)[C@@H]2CN(c3ncccn3)C[C@H]12 | 91.22 |
| COCCn1cnc2c(F)cc(Br)cc2c1=O | 109.9 |
| COc1ccnc(N2CCCN(Cc3ncc(C(C)C)o3)CC2)n1 | -1.774 |
| Cc1cc(NCCO)nc(N2CCN(C)CC2)c1C#N | 2.525 |
| CCN(CC)CCCN1CCC(NC(=O)OC(C)(C)C)CC1 | 13.41 |
| CN(CC(N)=O)Cc1ccc(F)cc1Cl | -24.21 |
| Cc1[nH]nc(CCC(=O)N2CCCC(OCc3cccnc3)C2)c1C (stereo not drawn) | 1.428 |
| Fc1cnc(N2CCCC3(CCN(c4ncccn4)C3)C2)nc1 (stereo not drawn) | 88.49 |
| CNc1ncccc1CN1CCN(C(C)=O)CC(C(N)=O)C1 (stereo not drawn) | 106.9 |
